Source: PubChem BioAssay AID585 (National Center for Advancing Translational Sciences (NCATS), 2007)
The whole screen tested about 71,000 compounds, of which about 1,300 (1.8%) were called active. Calls come from the whole dose curve. The list comes from a sample in which actives are over-represented; it also holds similar structures and randomly drawn compounds. Entries that show only a call come without a potency.

Each compound was assayed against Beta-lactamase (Escherichia coli (strain K12)) (UniProt P00811) (assay: Promiscuous and Specific Inhibitors of AmpC Beta-Lactamase (assay without detergent)). Conditions: AmpC nitrocefin hydrolysis, absorbance 480 nm, no detergent; series mostly up to 28.7 µM.
Sequence of Beta-lactamase (Escherichia coli (strain K12)) (P00811 whole entry, looked up): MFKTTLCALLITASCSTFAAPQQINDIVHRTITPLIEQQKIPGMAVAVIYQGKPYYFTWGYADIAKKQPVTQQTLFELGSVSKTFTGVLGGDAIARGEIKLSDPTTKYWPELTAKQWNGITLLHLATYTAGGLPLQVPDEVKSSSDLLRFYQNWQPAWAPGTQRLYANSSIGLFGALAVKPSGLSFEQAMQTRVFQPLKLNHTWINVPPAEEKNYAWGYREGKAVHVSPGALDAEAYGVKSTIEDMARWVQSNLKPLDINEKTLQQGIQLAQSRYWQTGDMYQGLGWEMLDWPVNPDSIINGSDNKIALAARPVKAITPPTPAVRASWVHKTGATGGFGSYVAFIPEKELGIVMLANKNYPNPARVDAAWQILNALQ
How it was run: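 Enzyme, pH 7.0 phosphate. Compound titrations were pre-incubated with AmpC for 15 min at room temperature before nitrocefin (stock 800 uM) addition; product formation was recorded at 480 nm every 20 s for 4 min.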
Potency is the fitted concentration of half-maximal effect.

**Q.** How did the Potency turn out when `Fc1ccc2nc(Nc3nc4c(s3)CCCC4)sc2c1` was run?
**A.** inactive

**Q.** With `CCOc1ccccc1N=C1NC(=O)CS1` as the compound, how does the Potency read?
**A.** inactive

**Q.** For `N#CC1=C(N)Oc2cc(O)ccc2C1C1CCCCC1` (stereo not given), which Potency is on record?
**A.** inactive

**Q.** Which Potency does the source give for `CN1CCN(S(=O)(=O)c2ccc3[nH]cc(C(=O)O)c(=O)c3c2)CC1` here?
**A.** inactive

**Q.** For `C=C(C)Cn1c(SCC(=O)NCc2ccco2)nc2sc3c(c2c1=O)CCC3`, which Potency is on record?
**A.** inactive

**Q.** For `COc1ccc(Cc2nnc(NC(=O)Cc3cccs3)s2)cc1`, which Potency is on record?
**A.** 12.6 µM (active)

**Q.** How did the Potency turn out when `COc1cc(C[C@H](C)N)c(OC)cc1I` was run?
**A.** inactive

**Q.** Which Potency does the source give for `O=c1nc2s/c(=C\c3ccco3)c(=O)n2nc1Cc1ccccc1` here?
**A.** inactive

**Q.** `Cc1ccc(-c2nc(CS(=O)CC(=O)NC3CCCC3)c(C)o2)cc1` (stereo not given) was tested. Which Potency did it give?
**A.** 3.98 µM [single pt active] (active)

**Q.** With `CC(=O)Nc1cc2ccc(OC(C)=O)cc2oc1=O` as the compound, how does the Potency read?
**A.** 3.98 µM [single pt active] (active)

**Q.** For `FC(F)Oc1ccccc1C1CC(c2ccc(Br)s2)Nc2ncnn21` (stereo not given), which Potency is on record?
**A.** inactive

**Q.** Which Potency does the source give for `Cc1ccc(NC(=O)C2CC(c3ccc(F)cc3)=NO2)cc1` (stereo not given) here?
**A.** inactive

**Q.** How did the Potency turn out when `CCOc1ccccc1C(=O)NCCCn1ccnc1` was run?
**A.** inactive

**Q.** `Cc1c2cn[nH]c(=O)c2c(C)n1Cc1ccc(F)cc1` was tested. Which Potency did it give?
**A.** inactive

**Q.** `Fc1cccc(/C=N\N=C/c2cccc(F)c2)c1` was tested. Which Potency did it give?
**A.** inactive

**Q.** For `COc1cccc(N2C(=O)C3CCCN3C2c2ccc(F)cc2)c1` (stereo not given), which Potency is on record?
**A.** inactive

**Q.** Which Potency does the source give for `CCOC(=O)c1cnc2sccn2c1=O` here?
**A.** inactive

**Q.** With `O=C(NCc1ccc2c(c1)OCO2)c1cc2c(s1)CS(=O)(=O)C2` as the compound, how does the Potency read?
**A.** 12.6 µM [single pt active] (active)

**Q.** How did the Potency turn out when `CC(C)(O)[C@H]1[C@H]2OC(=O)[C@@H]1[C@]1(O)C[C@H]3O[C@]34C(=O)O[C@H]2[C@]14C` was run?
**A.** inactive

**Q.** For `CCOC(=O)N1CCC(NC(=O)CCc2cn(C)c3ccccc23)CC1`, which Potency is on record?
**A.** inactive

**Q.** How did the Potency turn out when `Cc1nc(C)c(C(=O)Nc2ccc(C)c(F)c2)o1` was run?
**A.** inactive

**Q.** `COc1ccc(-c2nc(CS(=O)CC(=O)NCc3ccccn3)c(C)o2)cc1` (stereo not given) was tested. Which Potency did it give?
**A.** 1.26 µM [single pt active] (active)

**Q.** Which Potency does the source give for `CCOC(=O)N1CCC(NC(=O)c2cnn3ccccc23)CC1` here?
**A.** 3.98 µM [single pt active] (active)

**Q.** How did the Potency turn out when `CCOC(=O)N1CCC(C(N)=O)CC1` was run?
**A.** inactive

**Q.** With `CCn1nnc(NC(=O)c2c(OC)cccc2OC)n1` as the compound, how does the Potency read?
**A.** inactive
